Compound activity deposited in PubChem BioAssay by National Center for Advancing Translational Sciences (NCATS).
S-ASM inh: blocks human secretory acid sphingomyelinase; P17405; placental ASM, HMU-PC fluorogenic substrate, 60 min; Potency, µM (titrated, usually from 57.5 µM), for inactives: at the highest dose activity change, negative = inhibition, usual class: inhibitors; 340,000 compounds, 0.006% hits; AID 504937
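Fluorescence read-out (Ex 386 nm, Em 447 nm) after stopping the reaction at pH 10. Enzyme: ASM from human placenta; substrate HMU-PC0, 9 uM final; 60 min, 37 °C. Compound preincubation 10 min, ambient temperature.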
VDR inhibitor: inhibitors of human vitamin D receptor; VDR-SRC2-3 peptide fluorescence polarization, 2 h; 400,000 compounds, 0.93% hits; Potency, µM, for inactives: max response, negative = inhibition, usual class: inhibitors; AID 504847; P11473; note: % is set by controls: 0 for no effect and ±100 for the full control effect
Target sequence (P11473 whole entry, looked up): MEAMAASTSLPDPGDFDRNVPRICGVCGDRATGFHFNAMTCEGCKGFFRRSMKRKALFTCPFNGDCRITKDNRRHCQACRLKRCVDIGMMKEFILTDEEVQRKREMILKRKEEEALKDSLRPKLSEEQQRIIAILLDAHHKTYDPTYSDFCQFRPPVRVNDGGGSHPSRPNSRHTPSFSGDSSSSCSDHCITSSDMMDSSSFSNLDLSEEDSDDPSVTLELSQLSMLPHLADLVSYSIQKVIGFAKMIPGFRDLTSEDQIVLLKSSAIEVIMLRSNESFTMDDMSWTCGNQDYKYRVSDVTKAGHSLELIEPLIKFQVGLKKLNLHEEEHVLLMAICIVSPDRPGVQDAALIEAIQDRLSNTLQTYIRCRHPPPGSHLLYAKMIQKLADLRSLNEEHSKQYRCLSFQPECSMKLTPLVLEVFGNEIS
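VDR–SRC2-3 interaction, FP format. Cmpds 23 nl via pintool, brief spin, 2 h ambient incubation.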
Tb PFK inh: inhibitors of T. brucei phosphofructokinase; O15648; Potency, µM (doses to about 57.5 µM), inactives show at the highest dose activity, negative = inhibition, actives largely listed as inhibitors; T. brucei PFK, ADP-Glo luminescence; AID 485367; 330,000 compounds, 0.17% hits;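 note: 0% = uninhibited 1x PFK enzyme wells and -100% = no-enzyme wells; nearly all actives have a fitted effect of over 60% in size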
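Luminescent ADP detection (ADP-Glo, two-step: ATP depletion then ADP-to-ATP conversion for luciferase) reported PFK activity after 45 min room-temperature reaction of 1.25 nM enzyme with 0.5 mM F6P and 0.1 mM ATP at pH 8.0.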
Pin1 inhibitor: human Pin1 inhibition; Q13526; Pin1 FP peptide displacement, HiFluor488, 10 min; Potency, µM (highest dose often 115 µM), for inactives: at the top dose activity, negative = inhibition, most hits filed as inhibitors; 390,000 compounds, 0.009% hits; AID 504891; active = well fitted inhibition curve with a large enough effect in the polarisation, with a control signal flat, not every such curve was filed as active; inconclusive = small, poorly fitted or top-dose-only effect, or effect the other way, or a change in a side signal; inactive = no such curve, though single readings can be large or run the other way; the % refers to the polarisation; note: % is set by controls: 0 for no effect and ±100 for the full control effect
TDP1 inh: blocks human tyrosyl-DNA phosphodiesterase 1; Potency, µM (doses to about 130 µM), for inactives: at the highest dose activity change, negative = inhibition, usual class: inhibitors; AID 485290; 350,000 compounds, 0.28% hits; recombinant TDP1, AlphaScreen DNA substrate cleavage; note: % is set by controls: 0 for no effect and ±100 for the full control effect; nearly all actives have a fitted effect of over 40% in size
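Signal: AlphaScreen proximity between streptavidin donor and anti-FITC acceptor beads on intact substrate. Reaction: Tdp1 1 nM, substrate 15 nM final, 5 min RT after 15 min compound preincubation.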
PLK1 PBD inh: inhibitors of human PLK1 polo-box domain binding; Plk1 PBD binding of FITC phosphopeptide, fluorescence polarization; Potency, µM, inactives show max response, negative = inhibition, most hits filed as inhibitors; 360,000 compounds, 2.8% hits; AID 720504; note: series mostly up to about 57 µM; % is set by controls: 0 for no effect and ±100 for the full control effect; nearly all actives have a fitted effect of over 65% in size
The depositor's hits bear a star; [ ] = remark or other dose. In the library only some 3.1% were active in any assay of this set; here they are far more common. Unless noted, calls come from the whole dose curve; as a rule, active = well fitted curve in the direction sought with a large enough effect; inconclusive = small, poorly fitted or top-dose-only effect, or another doubt; inactive = no such curve, though single readings can be large; an effect the other way counts as inactive or inconclusive. Potency is the fitted concentration of half-maximal effect.

`Cn1c(O)c(/C=C2\N=c3ccccc3=C2CCNC(=S)NC2CC2)c(=O)n(C)c1=O` gave S-ASM inh -0.1%, VDR inhibitor 70.8µM*, Tb PFK inh -0.1%, Pin1 inhibitor 2.3% and PLK1 PBD inh 0.947µM*.
Screening CCOC(=O)Cn1cc(C(=O)c2ccccc2F)c2ccccc21 returned S-ASM inh -2.5%, VDR inhibitor inconclusive, Tb PFK inh 2.7%, Pin1 inhibitor -9.3%, TDP1 inh 2.1% and PLK1 PBD inh 21.2µM*.
For Cn1nnc2cc(NC(=O)Nc3cccc(Cl)c3)ccc21 the results were S-ASM inh 2.5%, VDR inhibitor -3.6%, Tb PFK inh 4.5%, Pin1 inhibitor 26.4% and PLK1 PBD inh 3.9%.
For O=C(Cc1ccccc1)N1CCN(Cc2cccc(Br)c2)CC1 the results were S-ASM inh 1.7%, VDR inhibitor -25.3%, Tb PFK inh -22.4%, Pin1 inhibitor -1.8%, TDP1 inh -1.9% and PLK1 PBD inh 26.7µM*.
`CCOc1cc(C=O)ccc1O` gave S-ASM inh -0.2%, VDR inhibitor 4.8%, Tb PFK inh 2.1%, Pin1 inhibitor -0.2%, TDP1 inh 1.8% and PLK1 PBD inh 1.1%.
Screening CCC1CCCCN1CCCNS(=O)(=O)c1ccc2c(c1)oc(=O)n2C (centres undefined) returned S-ASM inh -2.2%, VDR inhibitor -4.8%, Tb PFK inh -19.8%, Pin1 inhibitor inconclusive, TDP1 inh -4.3% and PLK1 PBD inh 0.2%.
`CCC(=O)CCCCC[C@@H]1NC(=O)[C@H]2CCCCN2C(=O)[C@H]([C@@H](C)CC)NC(=O)[C@H](Cc2cn(OC)c3ccccc23)NC1=O` gave VDR inhibitor inconclusive and TDP1 inh 14.8%.
For C/C(O)=C1\C(=O)[C@@H]2[C@H]3c4c[nH]c5cccc(c45)C[C@H]3C(C)(C)N2C1=O the results were VDR inhibitor inconclusive and TDP1 inh 17.1%.
For CCn1cc(C=C2C(=O)N(C)C(=O)N(C)C2=O)c2ccccc21 the results were S-ASM inh 2.5%, VDR inhibitor 4.3%, Tb PFK inh -5.2%, Pin1 inhibitor 6.8% and PLK1 PBD inh -11.2%.
C[S@@](=O)CCCCN=C=S was read as VDR inhibitor inconclusive and TDP1 inh 4.3%.
CCn1c(O)c(C=Nc2ccc(N3CCOCC3)cc2)c(=O)n(CC)c1=S was read as S-ASM inh -15.6%, VDR inhibitor -20.4%, Tb PFK inh 2.6%, Pin1 inhibitor inconclusive, TDP1 inh 3.9% and PLK1 PBD inh 21.2µM*.
Screening CCn1c(O)c(C=Nc2ccc(N3CCOCC3)c(Br)c2)c(=O)n(CC)c1=S returned S-ASM inh 1.7%, VDR inhibitor -11.0%, Tb PFK inh -5.2%, Pin1 inhibitor 15.8%, TDP1 inh -2.0% and PLK1 PBD inh -0.8%.
For Cc1cc(/C=C2\C(=O)NC(=O)N(c3ccc(Cl)cc3)C2=O)c(C)n1-c1cccc(C(=O)O)c1 the results were S-ASM inh -10.6%, VDR inhibitor 8.3%, Tb PFK inh 22.9%, Pin1 inhibitor 0.7% and PLK1 PBD inh 26.7µM*.
CCOC(=O)[C@]1(C#N)[C@@H]2C=CC(C(N)=O)=CN2[C@@H](C(N)=O)[C@@H]1c1ccc(F)cc1 was read as S-ASM inh 12.8%, VDR inhibitor inconclusive, Tb PFK inh 0.0%, Pin1 inhibitor inconclusive, TDP1 inh 6.8% and PLK1 PBD inh -7.7%.
Screening COC(=O)c1nc(-c2ccc3c(n2)C(=O)C(N)=C(OC)C3=O)c(N)c(-c2ccc(OC)c(OC)c2O)c1C returned S-ASM inh -13.7%, VDR inhibitor 10µM*, Tb PFK inh -0.3%, Pin1 inhibitor inconclusive, TDP1 inh 1.3% and PLK1 PBD inh -6.3%.
`COc1cc(/C=C/C(=O)c2c(O)n(CCc3ccccc3)c(=O)[nH]c2=O)ccc1O` gave S-ASM inh -1.1%, VDR inhibitor 44.7µM*, Tb PFK inh -3.2%, Pin1 inhibitor inconclusive, TDP1 inh 3.2% and PLK1 PBD inh -0.7%.
Screening ClCBr returned TDP1 inh 14.9%.
Screening CN1C(=O)C(=Cc2ccccc2OCCOc2ccc([N+](=O)[O-])cc2)C(=O)N(C)C1=O returned S-ASM inh -3.5%, VDR inhibitor inconclusive, Tb PFK inh -9.9%, Pin1 inhibitor 4.2%, TDP1 inh -11.0% and PLK1 PBD inh 2.99µM*.
